MITF inh: blocks human microphthalmia-associated transcription factor; O75030; 0.91% of 650,000 active; inhibition, % at 2.6 µM; AlphaScreen MITF homodimerization, bead proximity signal; in the data active = inhibition above about 50%
GPR151 ag: activators of human GPR151. Q8TDV0. 1% of 650,000 active. activation, % at 11.2 µM. PathHunter beta-arrestin GPR151 cells, luminescence; in the data active = activation above about 4.9%
FBW7 act: activators of human E3 ligase FBW7. AID 1259310. AlphaScreen FBW7–phospho-cyclin E peptide binding, activator screen. 0.13% of 650,000 active. Q969H0. normalized activity (activation), % at 26.1 µM; in the data active = normalized activity above about 1.9%;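 also: purified mutant Fbw7 with reduced substrate affinity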
Target sequence (Q969H0 whole entry, looked up): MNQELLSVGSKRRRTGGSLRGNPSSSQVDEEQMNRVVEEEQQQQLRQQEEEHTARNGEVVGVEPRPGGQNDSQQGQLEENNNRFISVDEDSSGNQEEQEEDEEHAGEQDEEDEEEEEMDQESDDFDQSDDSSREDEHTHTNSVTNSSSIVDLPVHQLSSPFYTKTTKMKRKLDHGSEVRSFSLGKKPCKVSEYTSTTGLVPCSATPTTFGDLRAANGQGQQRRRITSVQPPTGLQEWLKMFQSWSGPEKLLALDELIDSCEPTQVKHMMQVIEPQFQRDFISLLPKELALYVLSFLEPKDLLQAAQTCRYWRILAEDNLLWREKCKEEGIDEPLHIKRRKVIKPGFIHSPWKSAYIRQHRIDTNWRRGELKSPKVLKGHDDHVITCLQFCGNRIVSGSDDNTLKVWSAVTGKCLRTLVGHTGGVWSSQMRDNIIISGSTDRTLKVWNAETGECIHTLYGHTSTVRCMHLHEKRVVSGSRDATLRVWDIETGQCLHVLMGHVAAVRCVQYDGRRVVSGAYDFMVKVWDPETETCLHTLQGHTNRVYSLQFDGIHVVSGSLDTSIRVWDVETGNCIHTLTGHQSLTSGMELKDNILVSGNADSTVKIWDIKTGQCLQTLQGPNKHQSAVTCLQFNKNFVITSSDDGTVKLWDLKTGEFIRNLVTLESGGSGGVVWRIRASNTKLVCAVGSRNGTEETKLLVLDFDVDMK
TEAD-YAP block: TEAD-YAP interaction inhibition; inhibition, % at 9.12 µM; HEK-TIYL cells, TEAD-Gal4/YAP UAS-luciferase luminescence; 1.4% of 640,000 active; in the data active = inhibition above about 32%
MITF inh conf: confirmation of human MITF inhibitors; shares compounds with MITF inh; AlphaScreen MITF homodimerization, biotin/His-MITF beads; inhibition, % at 2.6 µM; 16% of 4,700 active;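 active = inhibition above a cutoff derived from the DMSO control wells, cut at about 28% in these data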;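 also: inhibitors lower the bead chemiluminescence by keeping MITF from dimerizing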
AlphaScreen DR: optically interferes with AlphaScreen signal in dose response | shares compounds with MITF inh | AlphaScreen optical interference counterscreen, cell-free | IC50, µM | 6% of 480 active | AID 1259373; call rule not given here
AS interf ctr: AlphaScreen optical interference, counter-screen; shares compounds with MITF inh; LysRS AlphaScreen counterscreen, signal interference, triplicate; inhibition, % at 2.6 µM; 7.6% of 4,700 active; AID 1259376;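 active = inhibition above a cutoff derived from the DMSO control wells, cut at about 30% in these data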
A number is an active result; 0 = inactive; - = no result given. In the library only some 3.5% were active in any assay of this set; here they are far more common.

SMILES	MITF inh	GPR151 ag	FBW7 act	TEAD-YAP block	MITF inh conf	AS interf ctr	others
COc1cc(CN2CCN(Cc3ccccc3)CC2)cc2c1OCO2	78	0	0	0	0	0
Cc1cccc(Cl)c1OCCOCCNCCN	60.7	0	0	0	0	0
O=C(N[C@H]1C[C@H]2C(=O)N[C@@H](Cc3ccccc3)C(=O)N2C1)c1ccc(-c2ccccc2)cc1	0	0	0	0	-	-
Cc1ccc(-c2cc(C(=O)Nc3nc4ccc(Br)cc4s3)c3ccccc3n2)s1	0	0	0	0	-	-
CC(=O)c1ccc(S(=O)(=O)NCCC(C)C)cc1	0	0	0	0	-	-
Cc1ccc(C2CC(c3ccccc3F)n3nnnc3N2)cc1 (configuration not stated)	0	0	0	0	-	-
CCS(=O)(=O)c1ncc(Cl)c(C(=O)Nc2ccc(Cl)cc2)n1	0	0	0	0	-	-
COC(=O)c1ccc(CN2CCC(c3nc4ccccc4[nH]3)CC2)cc1	0	0	0	0	-	-
CN1CCN(CC(=O)Nc2nc3ccccc3s2)CC1	51	0	0	0	0	0
CCOc1ccc(-c2cn3nc(COc4ccc(Cl)cc4Cl)n4c3c2CCCC4)cc1	58.8	0	0	0	0	0
CS(=O)(=O)c1ccc2nc(NC(=O)COc3ccc(Cl)cc3Cl)sc2c1	74	0	0	0	0	0
CN(C)c1ccc(N=c2cc(-c3ccccc3)cc(-c3ccccc3)s2)cc1	54	0	0	0	0	0
CSc1ccc(CN2CCN(Cc3ccncc3)CC2)cc1	60	0	0	0	0	0
COc1cc(-c2ccnc(N)n2)ccc1NC(=O)[C@H]1COc2ccccc2O1	65.6	0	2.5	0	51.6	0	AlphaScreen DR=0
COc1cc(CNC2CCCc3ccccc32)cc(OC)c1O (configuration not stated)	57	0	0	0	0	0
COc1ccc(-c2nc(NCCN(C(C)C)C(C)C)c3ncn(-c4ccsc4)c3n2)cc1	0	0	0	0	-	-
O=C(CNCc1ccccn1)NCc1ccc(Cl)cc1	74	0	0	0	31	100
O=C(CCc1ccco1)Nc1ccc(-c2cn3c4c(nnc3n2)CCCC4)cc1	71.9	0	0	0	57.8	0	AlphaScreen DR=0
O=c1c2cccc3c2c(nn1Cc1ccccc1Cl)-c1ccccc1-3	0	0	0	0	-	-
CCC(CC)CN1CCc2nnc(CNC(=O)C3CCC(=O)N3)n2CC1 (configuration not stated)	78.5	0	0	0	0	0
COc1ccccc1-c1ccc(=O)n(CC(=O)NCc2ccccc2)n1	0	0	0	0	-	-
COc1ccc(C(=O)N2CCN(C)CC2)c(OC)c1	0	0	0	0	-	-
CC(=O)NC1=NC(=O)/C(=C/c2cc(C)n(-c3ccc4c(c3)OCO4)c2C)S1	0	0	0	0	-	-
c1ccc(Nc2nc(NC3CC3)c3ncn(C4CCCCC4)c3n2)cc1	88	0	0	0	0	0
CC(=O)c1cccc(-c2nc(Nc3ccc(N4CCOCC4)cc3)c3[nH]cnc3n2)c1	0	0	0	0	-	-
SMILES	MITF inh	GPR151 ag	FBW7 act	TEAD-YAP block	MITF inh conf	AS interf ctr	others
Clc1ccc(CN2CCN(C3CCCCCC3)CC2)cc1	74	0	0	0	0	0
O=C(NC1CCN(C(=O)CN2CCOCC2)CC1)c1ccccc1F	69	0	0	0	0	0
CN1CCCN(Cc2cc(F)ccc2F)CC1	70	0	0	0	0	0
Nc1nc(N2CCOCC2)nc2c1ncn2Cc1ccc(C(F)(F)F)cc1	0	0	0	0	-	-
Nc1ccc2oc(-c3ccc(Cl)c(Cl)c3)nc2c1	0	0	0	0	-	-
CN1CCN(C(c2ccccn2)c2cc(Cl)c3cccnc3c2O)CC1 (configuration not stated)	0	0	0	0	-	-
CCOCc1ccc(O)c2ncccc12	98	0	0	88	82	101
O=C(c1cccs1)N1CCN=C1SCc1ccc([N+](=O)[O-])cc1	0	0	0	0	-	-
CC(C)c1ccc(-c2c(NCCN3CCN(Cc4ccccc4)CC3)c(=O)c2=O)cc1	0	0	0	0	-	-
CCOC(=O)/C=C(\C)NC1CC(C)(C)NC(C)(C)C1	0	0	0	0	-	-
CCOc1ccc(-n2c(=S)sc3c(=O)n(-c4ccccc4)c(SCc4nc5ccccc5[nH]4)nc32)cc1	0	0	0	0	-	-
CN(C)CCN(C)Cc1ccc(O)c([N+](=O)[O-])c1	0	0	0	0	-	-
CCn1nc(C(=O)Nc2nc3ccccc3s2)cc1C	69	0	0	88	0	0
COc1ccc(CN2CCCC(C(=O)N3CCCCC3)C2)c(OC)c1OC (configuration not stated)	75.4	0	0	0	0	0
COc1ccc(CCNC(=O)C2CCN(Cc3nc4ccccc4[nH]3)CC2)cc1	80	0	0	0	0	0
O=C(CC1S/C(=N/N=C2\CSC(=O)N2)NC1=O)Nc1ccc(F)cc1 (configuration not stated)	61	0	0	0	49	99
O=C(Nc1ccc2c(c1)CN(C1CCSCC1)CC2)C1(c2ccccc2)CC1	0	0	0	0	-	-
CNC(=O)c1nnc(-c2ccccc2)o1	78.0	0	0	0	0	0
Cc1ccc(NC(=O)C2C3C=CC4(O3)C2C(=O)N(CCC2=CCCCC2)C4C(=O)NC2CCCCC2)cc1 (configuration not stated)	0	0	0	0	-	-
CN1CCN(CCOCCOc2cccc(Br)c2)CC1	72	0	0	0	0	0
Cc1ccc(C)c(NC(=O)CCC(=O)NN=C(C2CC2)C2CC2)c1	0	0	0	0	-	-
O=c1/c(=C/c2cccc(Br)c2)sc2nnc(-c3ccccc3)n12	0	0	0	0	-	-
O=C(CCCCCn1nnc2ccccc2c1=O)N1CCC(O)(c2cccc(C(F)(F)F)c2)CC1	74	0	0	0	0	0
CCSc1nnc(NC(=O)c2cc(Cl)ccc2Cl)s1	0	0	0	0	-	-
Cc1cccc(-c2nc3ccccc3c(=O)n2NC(=O)c2ccc(Cl)c([N+](=O)[O-])c2)c1	0	0	0	0	-	-
SMILES	MITF inh	GPR151 ag	FBW7 act	TEAD-YAP block	MITF inh conf	AS interf ctr	others
CCCNC(=O)c1cnc(Nc2cnccn2)s1	55	0	0	0	0	0
c1ccc(CNc2nc(NC3CCN(Cc4ccccc4)CC3)nc3c2ncn3C2CCCCC2)cc1	0	0	0	0	-	-
CCn1c(C)cc2c(c1=O)C(c1cc(Cl)c(OC)c(OC)c1)C(C(=O)OC)=C(N)O2 (configuration not stated)	0	0	0	0	-	-
COc1ccccc1N1CCN(C2CCN(Cc3ccc([N+](=O)[O-])cc3)CC2)CC1	56.6	0	0	0	0	0
O=C(CCC(=O)c1ccccc1)NCCOc1ccccc1	0	0	0	0	-	-
OC(CNC1CC1)COCc1ccccc1F (configuration not stated)	59	0	0	0	0	0
O=C(NCCCN1CCOCC1)c1cc2cc(Br)ccc2oc1=O	60	0	0	0	0	0
Cc1ccnc(Nc2nc(-c3ccccn3)cs2)c1	103.1	0	0	73.1	-	-

Bioassay records: PubChem BioAssay, The Scripps Research Institute Molecular Screening Center
